PubChem BioAssay (Tox21)
Records with an inconclusive call do not appear. Activity calls are given as the source filed them. Unless noted, calls come from the whole dose curve; as a rule, active = well fitted curve in the direction sought with a large enough effect in the repeat runs; inconclusive = weak or mixed curves; inactive = no such curve, though single readings can be large; an effect the other way counts as inactive or inconclusive.

Assays:
[1] = qHTS assay to identify small molecule antagonists of the estrogen related receptor (ERR) signaling pathway - cell viability counter screen (AID 1224818);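 note: series mostly up to about 46 µM; viability measured after 17.5 h of compound exposure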
How it was run: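 Cytotoxicity check run alongside the ERR antagonist screen: cells exposed to test compounds 17.5 h at 37 C, viability taken as CellTiter-Fluor fluorescence intensity.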

[2] = qHTS assay to identify small molecule agonists of the estrogen related receptor (ERR) signaling pathway (AID 1224820)
How it was run: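 An ERR cell line provided by NTP was seeded at 2,000 cells per well and allowed to settle for 6 h before compounds in DMSO were added. After 18 h at 37 C, luciferase activity was measured by One-Glo luminescence.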

[3] = system: estrogen-related receptor alpha (ERRalpha) with PGC-1alpha coactivator, human; test: qHTS assay to identify small molecule antagonists of the estrogen related receptor signaling pathway with the pleiotropic PPARgamma coactivator (PGC) (AID 1224821; calls by dose curve;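 note: series mostly up to about 46 µM; lower luminescence signal means antagonism of PGC/ERR signalling; nearly all actives have a fitted effect of over 50% in size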)
How it was run: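 A PGC/ERR cell line supplied by NTP is seeded, allowed 6 h at 37 C, and treated with test compounds in DMSO for 18 h. Signal is then measured as luciferase luminescence using One-Glo.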

[4] = qHTS assay to identify small molecule antagonists of the estrogen related receptor signaling pathway with the pleiotropic PPARgamma coactivator (PGC) cell viability counter screen (AID 1224822;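 note: series mostly up to about 46 µM; viability read after 17.5 h compound exposure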)
How it was run: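 Viable cell signal (CellTiter-Fluor, 30 min, 37 C/5% CO2) was measured in PGC/ERR cells after a 17.5 h compound incubation.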

[5] = qHTS assay to identify small molecule agonists of the estrogen related receptor signaling pathway with the pleiotropic PPARgamma coactivator (PGC) (AID 1224823)
How it was run: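 Compounds dissolved in DMSO are added by pin tool to PGC/ERR cells that have settled for 6 h, and incubation continues 18 h at 37 C. Reporter output is measured as One-Glo luminescence.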

[6] = qHTS assay for small molecule agonists of the p53 signaling pathway (AID 651631; calls by dose curve; note: nearly all actives have a fitted effect of over 15% in size)
How it was run: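 Readout was fluorescence from the LiveBLAzer FRET substrate, applied for 2 h at room temperature after 16 h compound exposure at 37 °C. Cells were the p53RE-bla HCT-116 line, with beta-lactamase driven by p53 response elements.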

[7] = qHTS assay for small molecules that induce genotoxicity in human embryonic kidney cells expressing luciferase-tagged ATAD5 (AID 651632); note: nearly all actives have a fitted effect of over 15% in size
How it was run: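 Test compounds were delivered by pin tool onto HEK293T reporter cells (2,000/well) expressing ATAD5 fused to luciferase. After 16 hr at 37C, 5% CO2, Amplite was added for 30 min at room temperature and luminescence was measured.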

[8] = qHTS assay for small molecule agonists of the p53 signaling pathway - cell viability (AID 651633; calls by dose curve; note: series mostly up to about 83 µM; nearly all actives have a fitted effect of over 30% in size)
How it was run: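 Viability counter-read: CellTiter-Glo luminescence (30 min, room temperature) in the same p53RE-bla plates. These plates had been exposed to compounds for 16 h at 37 C.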

[9] = qHTS assay for small molecules that induce genotoxicity in human embryonic kidney cells expressing luciferase-tagged ATAD5 - cell viability (AID 651634; calls by dose curve; note: nearly all actives have a fitted effect of over 25% in size)
How it was run: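 Quantitative high-throughput format. HEK293T cells expressing ATAD5 fused to luciferase were plated at 2,000 cells/well and treated 15.5 hr with compound versus DMSO. Viability was determined by fluorescent live-cell protease substrate, 30 min at 37C.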

[10] = qHTS assay for small molecule disruptors of the mitochondrial membrane potential - cell viability (AID 720634; calls by dose curve;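 note: human HepG2 liver cancer cells; series mostly up to about 83 µM; nearly all actives have a fitted effect of over 20% in size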)
How it was run: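 Same-well counter-screen: following the MMP dye addition, CellTiter-Glo was added to 1 hr compound-treated HepG2 cells and luminescence read after 30 min at room temperature.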

[11] = qHTS assay to test for compound auto fluorescence at 535 nm (green) in HepG2 cells (AID 720675)
[12] = qHTS assay to test for compound auto fluorescence at 460 nm (blue) in HEK293 cells (AID 720678)
How it was run: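 Blue read-out at excitation 405 nm and emission 460 nm follows overnight compound exposure of HEK293 cells at 37C in 5% CO2. Activity is given as auto fluorescence equivalency to triamterene.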

[13] = qHTS assay to test for compound auto fluorescence at 590 nm (red) in HEK293 cells (AID 720679)
How it was run: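 Red channel, Ex/Em 540/590nm; signal expressed as equivalency to Rose Bengal sodium. HEK293, 2,000 cells/well, 10% dialyzed FBS; 23 nL compound pinned after 4-5 hr attachment; overnight 37C/5% CO2 before reading.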

[14] = qHTS assay to test for compound auto fluorescence at 535 nm (green) in HEK293 cells (AID 720680)
[15] = qHTS assay to test for compound auto fluorescence at 460 nm (blue) in HEK293 cell free culture (AID 720681)
How it was run: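 Blue fluorescence (Ex 405/Em 460 nm, triamterene-equivalent) was read immediately after pin transfer of compound or DMSO into medium (DMEM, 10% FBS) without cells.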

[16] = qHTS assay to test for compound auto fluorescence at 535 nm (green) in HEK293 cell free culture (AID 720682)
How it was run: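 Compounds were pin-transferred into cell-free DMEM with 10% FBS, and green fluorescence was read at excitation 485 nm and emission 535 nm. Intensities were expressed as fluorescein-equivalent values.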

[17] = qHTS assay to test for compound auto fluorescence at 590 nm (red) in HEK293 cell free culture (AID 720683)
How it was run: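 Red-channel autofluorescence of compounds in culture medium (DMEM, 10% FBS), no cells, measured at 540/590 nm. Rose Bengal sodium is the reference fluorophore for equivalence.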

[18] = qHTS assay to test for compound auto fluorescence at 590 nm (red) in HepG2 cell free culture (AID 720684)
How it was run: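 Cell-free; medium MEM + 10% FBS; compound or DMSO added by pintool; read Ex 540/Em 590 nm; Rose Bengal sodium as red reference fluorophore.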

[19] = qHTS assay to test for compound auto fluorescence at 460 nm (blue) in HepG2 cell free culture (AID 720685)
How it was run: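 Cell-free plates of MEM plus 10% FBS received 23 nL compound or DMSO vehicle; blue-channel (405/460 nm) intensity scored against triamterene as reference fluorophore.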

[20] = qHTS assay to test for compound auto fluorescence at 535 nm (green) in HepG2 cell free culture (AID 720686)
[21] = qHTS assay to test for compound auto fluorescence at 460 nm (blue) in HepG2 cells (AID 720687)
How it was run: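 Blue-channel autofluorescence (Ex/Em 405/460 nm, triamterene-equivalent) was measured after 1 hr compound exposure at 37 C, 5% CO2. Cells were HepG2, plated overnight at 37 C in MEM plus 10% FBS.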

[22] = qHTS assay to identify small molecule antagonists of the glucocorticoid receptor (GR) signaling pathway - cell viability counter screen (AID 720693); note: nearly all actives have a fitted effect of over 55% in size
[23] = qHTS assay for identifying genotoxic compounds that show differential cytotoxicity against isogenic chicken DT40 cell lines with known DNA damage response pathways - Rev3 mutant cell line (AID 743014); note: nearly all actives have a fitted effect of over 55% in size
[24] = qHTS assay for identifying genotoxic compounds that show differential cytotoxicity against isogenic chicken DT40 cell lines with known DNA damage response pathways - Rad54/Ku70 mutant cell line (AID 743015); note: nearly all actives have a fitted effect of over 60% in size
[25] = qHTS assay to identify small molecule antagonists of the androgen receptor (AR) signaling pathway - cell viability counter screen (AID 743033; note: nearly all actives have a fitted effect of over 45% in size)
[26] = qHTS assay to identify small molecule antagonists of the androgen receptor (AR) signaling pathway using the MDA cell line - cell viability counter screen (AID 743041; note: nearly all actives have a fitted effect of over 45% in size)
How it was run: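 Viability read by CellTiter-Fluor fluorescence in the same wells as the antagonist screen, added after 15.5 h of a 16 h, 37C exposure. Human breast carcinoma MDA-kb2 AR-luc cells, compounds co-dosed with agonist R1881.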

[27] = molecular target: Estrogen receptor (Homo sapiens) (UniProt P03372); test: qHTS assay to identify small molecule antagonists of the estrogen receptor alpha (ER-alpha) signaling pathway (AID 743069; active = well fitted curve in the direction sought with a large enough effect in the signal ratio in the repeat runs, not every such curve was filed as active; the % refers to the signal ratio)
Chain of Estrogen receptor (Homo sapiens) (P03372 whole entry, looked up): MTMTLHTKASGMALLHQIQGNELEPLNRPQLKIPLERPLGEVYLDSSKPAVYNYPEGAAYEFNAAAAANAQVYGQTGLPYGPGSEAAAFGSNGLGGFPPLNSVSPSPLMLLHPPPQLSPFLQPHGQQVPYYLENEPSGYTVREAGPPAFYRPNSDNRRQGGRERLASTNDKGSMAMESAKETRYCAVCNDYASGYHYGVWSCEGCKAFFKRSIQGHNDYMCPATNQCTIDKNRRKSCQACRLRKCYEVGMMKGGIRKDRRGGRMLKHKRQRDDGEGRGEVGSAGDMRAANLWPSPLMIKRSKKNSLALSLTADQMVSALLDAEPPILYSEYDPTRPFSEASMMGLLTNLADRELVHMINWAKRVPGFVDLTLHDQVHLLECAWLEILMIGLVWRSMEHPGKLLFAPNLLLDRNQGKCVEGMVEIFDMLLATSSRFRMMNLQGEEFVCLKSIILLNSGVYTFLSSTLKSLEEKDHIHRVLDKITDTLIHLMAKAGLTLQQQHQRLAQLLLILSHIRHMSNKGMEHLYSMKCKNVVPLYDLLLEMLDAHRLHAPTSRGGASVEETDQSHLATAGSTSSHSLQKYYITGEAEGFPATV
How it was run: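 Antagonist mode: compounds in DMSO were co-added with 17beta-estradiol to ER-alpha-bla HEK293 cells (2% charcoal-stripped serum) and left 18 h at 37C. Reporter inhibition was measured as FRET fluorescence after 2 h LiveBLAzer substrate at room temperature.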

[28] = qHTS assay to identify small molecule antagonists of the estrogen receptor alpha (ER-alpha) signaling pathway - cell viability counter screen (AID 743074; calls by dose curve;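 note: HEK293 cells carrying ER-alpha-UAS-bla reporter stimulated with 17beta-estradiol; nearly all actives have a fitted effect of over 45% in size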)
[29] = molecular target: Estrogen receptor (Homo sapiens) (UniProt P03372); test: qHTS assay to identify small molecule agonists of the estrogen receptor alpha (ER-alpha) signaling pathway (AID 743075; calls by dose curve;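 note: HEK293 GripTite cells with ER-alpha and UAS-driven beta-lactamase reporter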)
[30] = molecular target: Estrogen receptor (Homo sapiens) (UniProt P03372); test: qHTS assay to identify small molecule agonists of the estrogen receptor alpha (ER-alpha) signaling pathway using the BG1 cell line (AID 743079); note: nearly all actives have a fitted effect of over 20% in size
[31] = qHTS assay to identify small molecule antagonists of the estrogen receptor alpha (ER-alpha) signaling pathway using the BG1 cell line (AID 743080; calls by dose curve;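 note: BG1 cells stimulated with 17beta-estradiol alongside compound; series mostly up to about 70 µM; nearly all actives have a fitted effect of over 25% in size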)
How it was run: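 Luminescence from a 4×ERE-luciferase reporter in BG1-Luc-4E2 cells served as read-out. Cells, pre-cultured 5 days in stripped-serum phenol-red-free medium, were exposed to compound with 17beta-estradiol co-stimulation for 21.5 h at 37 C.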

[32] = qHTS assay to identify small molecule antagonists of the estrogen receptor alpha (ER-alpha) signaling pathway using the BG1 cell line - cell viability counter screen (AID 743081);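 note: compound given together with 17beta-estradiol as the ER stimulus; series mostly up to about 70 µM; nearly all actives have a fitted effect of over 45% in size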
[33] = qHTS assay to identify aromatase inhibitors - cell viability counter screen (AID 743084);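 note: cells stimulated with testosterone during compound exposure; nearly all actives have a fitted effect of over 55% in size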
[34] = molecular target: Aryl hydrocarbon receptor (Homo sapiens) (UniProt P35869); test: qHTS assay to identify small molecule that activate the aryl hydrocarbon receptor (AhR) signaling pathway (AID 743085);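 note: HG2L7.5c1 human HepG2 liver cells with stably integrated DRE-driven firefly reporter; series mostly up to about 70 µM; nearly all actives have a fitted effect of over 15% in size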
Chain of Aryl hydrocarbon receptor (Homo sapiens) (P35869 whole entry, looked up): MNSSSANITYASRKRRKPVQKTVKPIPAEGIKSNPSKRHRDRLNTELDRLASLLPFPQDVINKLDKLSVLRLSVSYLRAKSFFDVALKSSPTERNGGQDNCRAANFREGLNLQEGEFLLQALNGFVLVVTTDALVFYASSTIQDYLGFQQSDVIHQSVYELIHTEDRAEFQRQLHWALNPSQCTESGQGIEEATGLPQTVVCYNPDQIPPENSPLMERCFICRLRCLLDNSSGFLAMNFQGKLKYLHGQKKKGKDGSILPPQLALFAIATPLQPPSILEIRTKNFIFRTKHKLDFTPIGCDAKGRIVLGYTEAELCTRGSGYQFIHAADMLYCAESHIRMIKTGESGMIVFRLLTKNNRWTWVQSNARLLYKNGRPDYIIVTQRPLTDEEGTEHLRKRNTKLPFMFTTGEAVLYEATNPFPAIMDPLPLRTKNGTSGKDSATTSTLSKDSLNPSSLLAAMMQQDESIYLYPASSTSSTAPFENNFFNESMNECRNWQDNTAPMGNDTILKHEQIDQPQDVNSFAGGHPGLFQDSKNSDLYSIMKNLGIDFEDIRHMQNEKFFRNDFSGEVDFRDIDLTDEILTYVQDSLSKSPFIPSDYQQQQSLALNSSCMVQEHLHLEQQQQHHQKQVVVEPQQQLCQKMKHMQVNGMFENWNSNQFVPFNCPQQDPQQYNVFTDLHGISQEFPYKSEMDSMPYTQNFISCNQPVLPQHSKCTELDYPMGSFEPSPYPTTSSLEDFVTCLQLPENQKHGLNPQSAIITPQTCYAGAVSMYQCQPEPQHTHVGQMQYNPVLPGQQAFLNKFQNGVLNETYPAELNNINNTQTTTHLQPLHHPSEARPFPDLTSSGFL
How it was run: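 Luminescence (ONE-Glo) from a dioxin-responsive-element luciferase reporter in HG2L7.5c1 HepG2 cells after 24 hr compound exposure at 37C; viability measured by CellTiter-Fluor fluorescence beforehand.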

[35] = qHTS assay to identify small molecule that activate the aryl hydrocarbon receptor (AhR) signaling pathway - cell viability counter screen (AID 743086)
How it was run: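 Cytotoxicity counter screen: CellTiter-Fluor signal (30 min, 37 C) in 4000 HepG2 cells/well carrying the DRE-luciferase reporter, following 24 h compound exposure at 37 C.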

[36] = molecular target: Peroxisome proliferator-activated receptor gamma (Homo sapiens) (UniProt P37231); test: qHTS assay to identify small molecule agonists of the peroxisome proliferator-activated receptor gamma (PPARg) signaling pathway (AID 743094; active = well fitted activation curve with a large enough effect in the signal ratio in the repeat runs, not every such curve was filed as active; the % refers to the signal ratio)
Chain of Peroxisome proliferator-activated receptor gamma (Homo sapiens) (P37231 whole entry, looked up): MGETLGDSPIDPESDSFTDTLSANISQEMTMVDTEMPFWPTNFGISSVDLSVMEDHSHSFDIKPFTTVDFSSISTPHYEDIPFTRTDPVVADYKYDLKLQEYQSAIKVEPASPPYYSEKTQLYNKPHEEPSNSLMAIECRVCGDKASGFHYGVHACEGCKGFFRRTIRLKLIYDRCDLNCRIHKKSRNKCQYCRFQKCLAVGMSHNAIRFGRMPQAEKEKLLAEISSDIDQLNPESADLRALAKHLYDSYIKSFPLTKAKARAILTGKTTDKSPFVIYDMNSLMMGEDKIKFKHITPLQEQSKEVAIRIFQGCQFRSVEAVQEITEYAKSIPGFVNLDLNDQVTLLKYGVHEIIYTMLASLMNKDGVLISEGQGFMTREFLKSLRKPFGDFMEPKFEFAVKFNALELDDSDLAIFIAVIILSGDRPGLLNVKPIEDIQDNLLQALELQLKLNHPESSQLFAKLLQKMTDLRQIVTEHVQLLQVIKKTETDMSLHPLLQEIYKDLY
How it was run: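 Cell-based bla reporter, HEK293H background, PPARg-driven UAS. Pre-incubation 5 h, 37C, 5% CO2. Compound 17 h, 37C. Substrate 1 h RT; fluorescence.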

[37] = qHTS assay to identify small molecule phospholipidosis (PLD) inducers (AID 1259344; active = well fitted curve in the direction sought with a large enough effect; an effect the other way counts as inactive or inconclusive)
How it was run: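 Phospholipid accumulation was scored by imaging: fixed, Hoechst-counterstained HepG2 cells stained with LipidTOX Red after 24 h compound exposure at 37 C. Read-outs were pit count and pit intensity per well or per cell, with amiodarone and DMSO controls.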

[38] = molecular target: Nuclear receptor subfamily 1 group I member 2 (Rattus norvegicus) (UniProt Q9R1A7); test: Rat pregnane X receptor (rPXR) activation by small molecules, qHTS assay (AID 1346983); settings: rPXR luciferase reporter cells, One-Glo luminescence, 24 h; max activation: hits give high values; note: nearly all actives have a fitted effect of over 20% in size
Chain of Nuclear receptor subfamily 1 group I member 2 (Rattus norvegicus) (Q9R1A7 whole entry, looked up): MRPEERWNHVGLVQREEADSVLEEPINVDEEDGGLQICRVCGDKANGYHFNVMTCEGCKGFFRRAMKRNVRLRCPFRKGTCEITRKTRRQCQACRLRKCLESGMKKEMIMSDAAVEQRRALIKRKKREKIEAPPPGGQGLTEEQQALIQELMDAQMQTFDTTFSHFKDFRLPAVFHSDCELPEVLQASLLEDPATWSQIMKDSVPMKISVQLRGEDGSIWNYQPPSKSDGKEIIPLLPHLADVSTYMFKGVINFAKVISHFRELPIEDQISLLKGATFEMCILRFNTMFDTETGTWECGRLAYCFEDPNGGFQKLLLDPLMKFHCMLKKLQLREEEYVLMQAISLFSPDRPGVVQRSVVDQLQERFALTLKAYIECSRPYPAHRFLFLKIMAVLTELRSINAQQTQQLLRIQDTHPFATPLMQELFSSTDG
How it was run: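 Luminescent readout (One-Glo luciferase, 30 min room temperature) followed 24 hr compound treatment at 37 C of rPXR cells plated 2,000 per well and preincubated 5hr; qHTS format with compounds delivered in DMSO.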

[39] = molecular target: Nuclear receptor subfamily 1 group I member 2 (Homo sapiens) (UniProt O75469); test: Human pregnane X receptor (PXR) activation by small molecules, qHTS assay (AID 1346985); note: nearly all actives have a fitted effect of over 40% in size
How it was run: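 DPX-2 cells (HepG2 co-transfected with a PXR response element and a CYP3A4-promoter luciferase construct) were seeded at 2,000 per well, rested 5 hr at 37C, then exposed to DMSO-dissolved compounds for 24 hr. Activation was read as luciferase luminescence.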
% is set by controls: 0 for no effect and ±100 for the full control effect.

CC(C)(C)c1o[nH]c(=O)c1CC(N)C(=O)O (centres undefined)
inactive: Potency [1] | Potency [2] | Potency [3] | Potency [4] | Potency [5]

C[C@]12N[C@H](Cc3ccccc31)c1ccccc12
inactive: Potency [6] | Potency [7] | Potency [8] | Potency [9] | Potency [10] | Potency [11] | Potency [12] | outcome [13] | Potency [14] | Potency [15] | Potency [16] | outcome [17] | outcome [18] | Potency [19] | Potency [20] | Potency [21] | Potency [22] | Potency [23] | Potency [24] | Potency [25] | Potency [26] | Potency [27] | Potency [28] | Potency [29] | Potency [30] | Potency [31] | Potency [32] | Potency [33] | Potency [34] | Potency [35] | Potency [36] | Potency [1] | Potency [2] | Potency [3] | Potency [4] | Potency [5] | Potency [37] | max activation [38] -5.86% | Potency [39]

N#C/C(=C/c1ccc(O)c(O)c1)C(N)=S
inactive: Potency [1] | Potency [2] | Potency [3] | Potency [4] | Potency [5]

NC(CP(=O)(O)O)C(=O)O (centres undefined)
inactive: Potency [1] | Potency [2] | Potency [3] | Potency [4] | Potency [5]

CCCN(CCC)C1Cc2cc(OC)c(OC)cc2C1
inactive: Potency [1] | Potency [2] | Potency [3] | Potency [4] | Potency [5]
